# Screens as filed in PubChem BioAssay.
# PMP22 txn = PMP22 gene transcription modulation. hit rate 2% among 43,000. Potency, µM (doses to about 57.5 µM), inactives show at the top dose activity change, negative = inhibition, actives largely listed as inhibitors. S16 Pmp22-F2sN Schwann cells, FLuc/NLuc coincidence luminescence, 24 h; active = clear falling dose curves in both reporters; inconclusive = both reporters move, but less clearly or upward; inactive = either reporter flat; the % is the NLuc reporter signal; note: potency is the fitted concentration of half-maximal effect; % is set by controls: 0 for no effect and ±100 for the full control effect
#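 Rat S16 Pmp22-F2sN cells, 500-1,000/well in phenol red-free DMEM + 10% FBS, compound-treated 24 h (37C, 5% CO2). Luminescence: FLuc read, Stop&Glo added, NLuc read.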
# p53null 39C kill = p53 null cell cytotoxicity, nonpermissive temperature; H1299 p53-null (neo) cells, 39C, ATPlite viability, 24 h; Potency, µM (highest dose often 46.1 µM), for inactives: top-dose activity, negative = cell killing, actives largely listed as cytotoxic; hit rate 0.97% among 55,000; AID 904;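 note: potency is the fitted concentration of half-maximal effect; 0% = DMSO only and -100% = full killing by 100 µM tamoxifen; nearly all actives have a fitted effect of over 50% in size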
#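 Following overnight plating at 37C (600 cells/well), H1299-neo or H1299-p53A138V cells are dosed up to 46 uM. Incubation lasts 24 hr at 39C before ATP detection.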
# S16 viability = toxic to S16 Pmp22-F2sN Schwann cells; Potency, µM (series often up to 57.5 µM), for the others: at the top dose activity change, negative = cytotoxicity, actives largely listed as cytotoxic; S16 Pmp22-F2sN Schwann cells viability, CellTiter-Glo, 24 h; hit rate 0.48% among 43,000; note: potency is the fitted concentration of half-maximal effect; % is set by controls: 0 for no effect and ±100 for the full control effect; nearly all actives have a fitted effect of over 65% in size
#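 Rat S16 Schwann reporter line, 24 h treatment with library compounds delivered at 23 nL per well. Cell viability by CellTiter-Glo luminescence.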
# mTORC1 inh = inhibitors of mTORC1 signaling in Tsc2-/- p53-/- MEF cells; Tsc2-/- p53-/- MEF, phospho-rpS6 immunofluorescence/PI, 24 h; Potency, µM (top dose mostly 38.3 µM), for the others: at the top dose activity change, negative = inhibition, hits mostly inhibitors; hit rate 0.78% among 44,000; AID 493208;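 note: potency is the fitted concentration of half-maximal effect; plate controls were DMSO for no effect and rapamycin for full effect; nearly all actives have a fitted effect of over 50% in size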
#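 Immunofluorescence of rpS6 phosphorylation in Tsc2-/-, p53-/- MEFs after 24 h compound exposure, normalized to propidium iodide signal. Activity is expressed as % positive cells, thresholded with 7.5 nM rapamycin.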
# p53null 32C tox = p53 null cell cytotoxicity, permissive temperature; hit rate 0.62% among 55,000; Potency, µM (doses to about 46.1 µM), without a hit: at the top dose activity change, negative = cytotoxicity, hits mostly cytotoxic; H1299-neo p53 null cells, ATP luminescence, 24 h, 32C;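 note: potency is the fitted concentration of half-maximal effect; 0% = DMSO only and -100% = full killing by 100 µM tamoxifen; nearly all actives have a fitted effect of over 55% in size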
#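 Overnight 37C seeding (600 cells/well) of H1299-neo preceded a 24 hr, 32C exposure to compounds up to 46 uM. ATP levels, read by luminescence after 20 min at RT, indicated surviving cells.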
# NLuc saturating = inhibits NanoLuc at saturating substrate, PMP22 counter-screen; shares compounds with PMP22 txn; hit rate 4% among 690; Potency, µM (doses to about 57.5 µM), for inactives: at the highest dose activity change, negative = inhibition, most hits filed as inhibitors; AID 1508638; Secreted NLuc enzyme (filtered S16 cell medium), Nano-Glo luminescence; note: potency is the fitted concentration of half-maximal effect; % is set by controls: 0 for no effect and ±100 for the full control effect
# NLuc Km counter = inhibits NanoLuc under Km conditions, PMP22 counter-screen | shares compounds with PMP22 txn | secreted NLuc enzyme, coelenterazine luminescence, Km conditions | Potency, µM (series often up to 57.5 µM), without a hit: at the top dose activity change, negative = inhibition, hits mostly inhibitors | hit rate 5% among 690; note: potency is the fitted concentration of half-maximal effect; % is set by controls: 0 for no effect and ±100 for the full control effect
# FLuc counter = counter-screen for PMP22 expression modulators: firefly luciferase inhibition; 690 tested, under 10 active; purified P. pyralis FLuc, luminescence, 10 min; AID 1508640; shares compounds with PMP22 txn; Potency, µM (titrated, usually from 57.5 µM), for inactives: top-dose activity, negative = inhibition, hits mostly inhibitors; note: % of control where 0% means no effect
# Target sequence (P08659 whole entry, looked up): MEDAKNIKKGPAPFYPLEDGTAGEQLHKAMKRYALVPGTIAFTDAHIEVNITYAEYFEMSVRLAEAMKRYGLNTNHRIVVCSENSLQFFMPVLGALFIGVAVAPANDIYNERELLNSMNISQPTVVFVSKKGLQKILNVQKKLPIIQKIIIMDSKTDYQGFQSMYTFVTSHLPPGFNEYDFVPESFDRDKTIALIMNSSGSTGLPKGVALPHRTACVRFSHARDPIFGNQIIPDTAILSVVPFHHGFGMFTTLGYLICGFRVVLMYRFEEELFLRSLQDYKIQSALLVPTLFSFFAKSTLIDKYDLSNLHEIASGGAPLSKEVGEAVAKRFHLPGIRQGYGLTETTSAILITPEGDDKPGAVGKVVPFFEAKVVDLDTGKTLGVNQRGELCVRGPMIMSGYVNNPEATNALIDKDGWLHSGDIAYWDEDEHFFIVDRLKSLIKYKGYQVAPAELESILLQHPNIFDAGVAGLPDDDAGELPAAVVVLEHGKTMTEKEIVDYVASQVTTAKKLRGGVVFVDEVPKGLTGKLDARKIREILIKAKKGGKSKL
# S16 F2sN tox cnf = confirmation of cytotoxicity in S16 Pmp22-F2sN Schwann cells (luciferase reporters placed in the Pmp22 gene) | AID 1508641 | hit rate 7% among 690 | shares compounds with PMP22 txn | S16 Schwann cells viability, CellTiter-Glo ATP luminescence, 24 h | Potency, µM (doses to about 57.5 µM), for the others: at the top dose activity change, negative = viability loss, hits mostly cytotoxic; note: potency is the fitted concentration of half-maximal effect; % is set by controls: 0 for no effect and ±100 for the full control effect
# PMP22 txn conf = confirmation of modulators of PMP22 gene transcription in S16 cells; shares compounds with PMP22 txn; S16 Schwann cells Pmp22-F2sN, dual luciferase, 24 h; Potency, µM (highest dose often 57.5 µM), inactives show top-dose activity change, negative = inhibition, usual class: inhibitors; hit rate 22% among 690; active = clear falling dose curves in both reporters; inconclusive = both reporters move, but less clearly or upward; inactive = either reporter flat; the % is the FLuc reporter signal; note: potency is the fitted concentration of half-maximal effect
# Starred values were filed as active, the others as inactive; ? = inconclusive; . = no result shown. Sampled rows, rich in hits. Any-hit rate of the full collection: about 3.2%. Unless noted, calls come from the whole dose curve; as a rule, active = well fitted curve in the direction sought with a large enough effect; inconclusive = small, poorly fitted or top-dose-only effect, or another doubt; inactive = no such curve, though single readings can be large; an effect the other way counts as inactive or inconclusive.
SMILES,PMP22 txn,p53null 39C kill,S16 viability,mTORC1 inh,p53null 32C tox,NLuc saturating,NLuc Km counter,FLuc counter,S16 F2sN tox cnf,PMP22 txn conf
CCOc1ccc(-c2nc(CSCC(=O)NCCc3ccccc3)c(C)o2)cc1,?,36.7%,-28.8%,3.2%,0.8%,?,?,19.3µM*,-23.6%,-89.8%
Cc1cccc(-c2nnn3c2nc(NCCC(C)C)c2ccccc23)c1,13.4µM*,17.0%,8.3%,-1.9%,-2.9%,-2.4%,0.1%,-1.2%,16.1%,-1.1%
CCN1CCN(CCCNC(=O)c2cnn(-c3ccc(C)cc3)c2C2CCN(C(=O)OC(C)(C)C)CC2)CC1,-48.8%,8.4%,5.0%,0.6%,2.4%,.,.,.,.,.
Cc1cccc(-c2nnn3c2nc(NCc2ccc4c(c2)OCO4)c2ccccc23)c1,16.8µM*,?,-0.1%,-10.8%,-4.3%,-12.4%,-19.8%,-10.1%,-23.3%,15.3µM*
CCN(CC)c1ccc(-c2nc(-c3ccccn3)no2)cc1[N+](=O)[O-],?,-1.1%,0.8%,-0.1%,-7.2%,.,.,.,.,.
Cc1ccc(C)c(Nc2cc(C(=O)NCCCN(C)C3CCCCC3)c3ccccc3n2)c1,?,?,?,?,7.5%,.,.,.,.,.
Cn1nnnc1SCCCNCc1ccccc1OCc1ccccc1Cl,13.4µM*,-9.9%,?,?,-5.4%,-1.4%,?,0.6%,-27.3%,?
CCOc1ccc(NC(=O)CSC2=Nc3ccccc3C3=NC(CC(=O)NCc4ccc5c(c4)OCO5)C(=O)N23)cc1 (stereo unspecified),-28.3%,10.8%,?,0.2%,-9.6%,.,.,.,.,.
CCCCc1ccc(NS(=O)(=O)c2ccc(N3CCCCS3(=O)=O)cc2)cc1,-4.6%,21.3%,-1.6%,14.3%,43.6%,.,.,.,.,.
Cc1ccccc1NS(=O)(=O)c1ccc2c(c1)NC(=O)CCS2,-12.7%,-14.0%,2.5%,4.3%,-4.7%,.,.,.,.,.
Cc1ccc(-n2ncc3c(Nc4ccccc4C)ncnc32)cc1,-3.2%,?,-6.3%,-5.2%,?,.,.,.,.,.
Cn1cc(CN(C(=O)Nc2ccccc2)C2CCCCC2)c2ccccc21,9.46µM*,?,?,-6.4%,-4.9%,?,?,-25.7%,-15.6%,?
Cc1cc(C)cc(Nc2cc(C(=O)NCCCN(C)C3CCCCC3)c3ccccc3n2)c1,8.91µM*,12.6µM*,?,4.14µM*,?,-4.9%,0.3%,?,17.2µM*,15.3µM*
Cc1ccc(S(=O)(=O)c2nc(-c3ccc(F)cc3)oc2N2CCN(c3ccccc3)CC2)cc1,0.3%,4.8%,4.3%,-8.2%,2.1%,.,.,.,.,.
Nc1cccc(-c2nc3ccccc3[nH]2)c1,.,-21.1%,.,.,-18.5%,.,.,.,.,.
CC(Oc1ccccc1)C(=O)Nc1ccccc1C(=O)OCc1cc(=O)n2nc(C3CC3)sc2n1 (stereo unspecified),6.48µM*,3.5%,7.7%,20.8%,-5.8%,-9.7%,-2.5%,-13.8%,4.6%,-11.0%
Cc1nn(-c2ccccc2)c2sc(C(=O)Nc3ccccc3Br)cc12,-5.0%,-4.4%,11.8%,-28.6%,11.7%,.,.,.,.,.
Cc1ccc(Cl)cc1N1CCN(C(=O)C2CCN(Cc3nc(-c4ccc(Cl)cc4)oc3C)CC2)CC1,?,-1.1%,?,-8.5%,-4.6%,.,.,.,.,.
O=C(Cn1c(=O)n(Cc2ccccc2)c(=O)c2sc3ccccc3c21)Nc1ccc(F)cc1,14.2µM*,?,?,-11.1%,-14.3%,-12.8%,3.1%,1.2%,?,?
CCN1CCN(CCCNC(=O)c2ccc3c(c2)sc2nc(-c4ccc(C)cc4)cn23)CC1,9.46µM*,-19.3%,?,9.0%,-2.6%,15.3µM*,?,6.85µM*,19.3µM*,17.2µM*
COc1cc(OC)c(NS(=O)(=O)c2ccc3c(c2)NC(=O)CCS3)cc1Cl,14.1µM*,-15.6%,?,5.8%,3.3%,?,?,-0.5%,-10.7%,?
O=C(O)CCSc1nnc(-c2ccc(Cl)cc2Cl)o1,?,?,-3.3%,2.2%,?,.,.,.,.,.
Cc1c(C(=O)OC2CCC(C)CC2)[nH]c2c1C(=O)CC(c1ccccc1Cl)C2 (stereo unspecified),10.1µM*,38.4%,-27.8%,?,29.5%,?,-5.0%,6.4%,10.2%,-22.6%
Cc1ccc(S(=O)(=O)c2nnn3c2nc(N2CCOCC2)c2sccc23)cc1C,13.4µM*,-12.9%,-7.6%,-9.3%,-5.3%,?,0.2%,-8.8%,1.5%,-45.4%
CCn1c(CN2CCCCC2)nc2cc(NC(=O)COc3ccccc3C(C)(C)C)ccc21,13.9µM*,-2.0%,2.0%,-1.1%,0.4%,-11.0%,2.1%,1.0%,1.4%,?
CCc1ccc(NC(=O)Cn2c(=O)n(-c3ccccc3)c(=O)c3ccc(C(=O)NCc4ccc5c(c4)OCO5)cc32)cc1,?,-15.3%,5.4%,?,-14.2%,.,.,.,.,.
Cc1ccc(Cl)cc1N1CCN(CCCNc2ncnc3onc(-c4ccc(Cl)cc4)c23)CC1,14.2µM*,-2.2%,4.2%,-2.4%,-0.1%,-7.3%,6.9%,-9.3%,4.7%,?
CCc1ccccc1Nc1cc(C(=O)NCCCN(C)C2CCCCC2)c2ccccc2n1,20µM*,-25.9%,?,?,11.5%,-1.3%,2.2%,-4.3%,?,?
Cc1ccc(NC(=O)c2cc3c(s2)CCCC3)cc1S(=O)(=O)Nc1ccccc1Cl,.,8.7%,.,.,35.0%,.,.,.,.,.
